Hits are enriched below; roughly 0.29% of the tested compounds scored in any of these assays.
BH1578 lux ind: inducers of Vibrio cholerae quorum light production without autoinducers, primary screen, BH1578 luxS cqsA deficient, single point | V. cholerae BH1578 lux reporter, luminescence, 6 h | activation, % at 18.7 µM | 0.16% of 350,000 active | AID 588436, 2011; in the data active means activation mostly above about 9.7%, no sharp cut-off
Y pestis TopoI: Yersinia pestis topoisomerase I inhibitors, primary screen, biochemical, cleavage product accumulation, plate reader, single point | DNA topoisomerase I (Yersinia pestis CO92) | Y. pestis Topo-I cleavage product accumulation | activity, % at 10 µM | 0.064% of 360,000 active; in the data active means activity above about 50%, passing the limit was not always enough
Mtb hypoxia rep: PubChem AID 1159583. M. tuberculosis hypoxia-regulated fluorescent reporter, fluorescence. fluorescence inhibition, % (test concentration not listed). 0.1% of 300,000 active; in the data active means fluorescence inhibition mostly above about 23%, no sharp cut-off; inactive means mostly below about 17%
Active calls of the source: *; i = inactive; / = not tested or not shown.

SMILES | BH1578 lux ind | Y pestis TopoI | Mtb hypoxia rep
Cc1nnc(SCC(=O)NCc2cccs2)n1-c1ccccc1 | i | 1 | 5
O=C(Cc1ccccc1)NN=Cc1ccc(Cl)cc1Cl | / | / | 3
Cc1c(N2C(=O)c3ccc(F)cc3C2=O)c(=O)n(-c2ccccc2)n1C | -2 | -6 | 1
CSc1ccc(CN(C)C(=O)c2cc(=O)c3ccccc3o2)cc1 | 0 | 28 | 3
CC(=O)N1CCc2c(sc(NC(=O)c3ccc([N+](=O)[O-])o3)c2C#N)C1 | -1 | -9 | 40*
Cc1cc(C)c2sc(N(CCCN(C)C)C(=O)c3ccc(S(=O)(=O)N(C)C4CCCCC4)cc3)nc2c1 | -1 | 9 | 38*
CCOC(=O)C1CCCC1=NNC(=O)CN(c1cc(OC)ccc1OC)S(=O)(=O)c1ccccc1 (configuration not stated) | / | / | 10
COc1ccc(CCn2c(=S)[nH]c3ccc(N4CCOCC4)cc3c2=O)cc1OC | i | 1 | 1
Cc1nnc2c3ccccc3c(-c3cccs3)nn12 | 1 | -11 | -7
C=CCCC(=O)NC1CC(C)(C)Cc2c1cnn2-c1ccc(OC)cc1 (configuration not stated) | 0 | -10 | 0
COCCCNC(=O)c1ccc2c(=O)n(CC3CCCO3)c(=S)[nH]c2c1 (configuration not stated) | i | 3 | 4
COC(=O)C1=C(C(=O)OC)C2N(Cc3ccccc3)c3ccccc3[C@@]23CC(C(=O)OC)N(C(=O)C2CCC2)C3=N1 (some centres not stated) | / | / | 9
CCC1=NNc2cccc3c(OC)ccc1c23 | / | / | 60*
CC(Sc1nnnn1-c1cccc(F)c1)C(=O)NC1CCCC1 (configuration not stated) | -2 | -3 | -8
COc1ccc(-c2ccc(C(=O)NCc3ccc(C(F)(F)F)cc3)c3occc23)c(C)c1 | i | 15 | /
COc1ccc(C(=O)OCC#CCSc2nnc(-c3cccc4ccccc34)o2)cc1 | -1 | 30 | /
COC(=O)C1=C(c2ccc(-c3ccccc3)c(F)c2)CC2CCC1N2C(=O)NC(C)C (configuration not stated) | / | / | -4
COc1ccc2ccccc2c1C=NNC(=O)c1ccc(C)nc1 | / | / | 8
C#CCOCCOCCOCCNc1nc(N2CCN(C(=O)C(CCCCN)n3cc(CN)nn3)CC2)nc(N2CCN(C(=O)C(CC(N)=O)n3cc(C(N)C(C)CC)nn3)CC2)n1 (configuration not stated) | / | / | 22
Cc1ccc(-n2c(C)cc(=O)cc2C)cc1[N+](=O)[O-] | 25* | 0 | 3
Cn1c(CC(=O)NNC(=O)c2cccnc2)nc2ccccc21 | 20* | -1 | 1
Cc1ccc2c(c1)CC1(CN2C)C(=O)OC2(CCCCC2)OC1=O | 17* | 4 | 6
CC(C(=O)N1CCCCCC1)N(c1ccc(Cl)cc1)S(C)(=O)=O (configuration not stated) | -1 | 2 | -7
CCCCCCOc1ccc(C(C)=NNC2=NCCN2)cc1 | / | / | 22
COc1ccc(CN(Cc2cccn2C)C(=O)c2cc3cc(OC)ccc3[nH]2)cc1 | i | 51* | 6
SMILES | BH1578 lux ind | Y pestis TopoI | Mtb hypoxia rep
CCn1c(COc2ccc(C)cc2)nnc1SCC(=O)Nc1cc(OC)ccc1OC | 29* | 5 | 13
CC=CC(=O)Nc1cccc(C2=NOC3(C2)CC(C(N)=O)N(C(=O)c2cc([N+](=O)[O-])cc([N+](=O)[O-])c2)C3)c1 (configuration not stated) | / | / | 40*
Cc1ccc(SCC(=O)N(Cc2nc(-c3ccccc3)no2)C(C)C)cc1 | 25* | 0 | /
CCC12CN3CC(CC)(CN(C1)C3c1cccnc1)C2=O (configuration not stated) | 17* | 1 | 2
O=C(Nc1ccccc1C(=O)NCC1CCCO1)c1ccccc1 (configuration not stated) | i | -11 | 8
O=c1ccc2[n+]([O-])c3ccc(O)cc3oc-2c1 | i | 396* | 0
O=C(NCc1cccc(Cl)c1)c1cccc(S(=O)(=O)N2CCCCC2)c1 | -2 | 12 | 29*
O=C(CSc1ccccc1)OCC(=O)N1CCN(C(=O)c2ccco2)CC1 | -5 | 12 | 2
OCC#CCSc1nnc(-c2cccc3ccccc23)o1 | 0 | -1 | 54*
Cc1cc(O)c(C(C)C)cc1N=Cc1ccccc1[N+](=O)[O-] | -1 | -21 | 20
CN(C)CCCN(C(=O)c1ccc(S(=O)(=O)N(C)C2CCCCC2)cc1)c1nc2ccc(F)cc2s1 | 0 | 21 | 6
O=C(c1cc2c(s1)CCCC2)N1CCN(S(=O)(=O)c2ccccc2C(F)(F)F)CC1 | 0 | 58* | 2
O=C(Nc1ccc(S(=O)(=O)NC2=NCCCCC2)cc1)c1cccc(OC(F)F)c1 | -6 | 2 | /
COc1ccc(CNC(=O)CCS(=O)(=O)c2ccc3c(c2)NC(=O)CS3)cc1 | -7 | 2 | 6
Cn1c(SCC(=O)N2CC(=O)Nc3ccccc32)nnc1C(F)(F)F | -14 | 1 | 1
O=Nc1c(O)n(Cc2ccccc2)c2ccccc12 | 81* | -2 | 5
C/C(=N/NC(=O)CNC(=O)c1ccncc1)c1ccco1 | -1 | 3 | /
O=C(CNC(=O)c1cccc(F)c1)NN=Cc1cccs1 | / | / | 15
COC(=O)NC(Nc1sc2c(c1C(N)=O)CCCC2)(C(=O)OC)C(F)(F)F (configuration not stated) | 17* | -6 | -2
COc1cc(N=Nc2ccccc2C(=O)O)ccc1O | -1 | 5 | 48*
CC(C)(C)C(=O)Nc1ccc2c(c1)OCCOCCOc1cc(NC(=O)C(C)(C)C)ccc1OCCOCCO2 | 0 | -1 | 36*
CCOCCCNC(=O)C(NC(=O)CNC(C)=O)c1ccc(Cl)cc1 (configuration not stated) | 0 | -4 | /
O=c1[nH]c(NN=Cc2ccc(O)cc2)nc2ccccc12 | / | / | -13
C=CCOc1ccc2oc(=O)cc(C)c2c1 | 2 | 3 | 15
O=C(CCC(=O)c1ccccc1)NC1CCCN(Cc2ccccc2F)C1 (configuration not stated) | i | -9 | -14
SMILES | BH1578 lux ind | Y pestis TopoI | Mtb hypoxia rep
CC(NC(=O)COC(=O)c1ccc(N2CCCC2=O)cc1)c1ccc(F)cc1 (configuration not stated) | i | -2 | 33*
CSCCC(NC(=O)c1ccccc1Br)C(=O)N1CCCC(C(F)(F)F)C1 (configuration not stated) | 0 | -6 | 7
O=C(NCc1cccnc1)c1cc(C2CCCCN2S(=O)(=O)c2ccc(F)cc2F)on1 (configuration not stated) | i | 12 | /
Cc1ccc(NC(=O)C(C#N)=Cc2cc(C)n(-c3ccc(N4CCOCC4)c([N+](=O)[O-])c3)c2C)c(C)c1 | / | / | 3
CCOC(=O)c1c(NC(=S)Nc2cccnc2)sc(C)c1C | 0 | -5 | 9
O=S(=O)(Nc1cccc(S(=O)(=O)N2CCCC2)c1)c1ccccc1F | -3 | -6 | 1
CCN(CC)S(=O)(=O)c1ccc(OCC(=O)NC2CCS(=O)(=O)C2)c([N+](=O)[O-])c1 (configuration not stated) | 0 | -1 | 13
CC(=NNC(=O)c1nnn(-c2nonc2N)c1-c1cccs1)c1ccncc1 | / | / | 8
CC(C)[C@H](NC(=O)OC(C)(C)C)C(=O)NN=Cc1cccc2nccnc12 | / | / | 7
CCOc1ncccc1C(=O)Nc1cc2c(cc1Br)OCCO2 | -1 | 11 | 36*
COc1ccc(/C=C2/C(=O)N=C(N)N2C)cc1OC | 17* | 3 | /
Cc1cccc(Cn2c(C(=O)OC(C)C)cc3c2ccn3C)c1 | 19 | 54* | 12
O=C(C[C@H]1C/C=C\CC[C@H](Cc2ccc(F)cc2)C(=O)O[C@@H](c2ccccc2)CNC1=O)N[C@H](CO)Cc1ccccc1 | i | 46 | /

Compound activity from PubChem.
